# High-throughput results: PubChem, National Center for Advancing Translational Sciences (NCATS)
# Compounds with a hit are over-represented: about 1.1% of the library has one in this group of screens.
# NPSR antag: qHTS Assay for Antagonists of the Neuropeptide S Receptor: cAMP Signal Transduction. Q6W5P4. CHO-NPSR cells, cAMP TR-FRET, antagonist mode. Potency, µM (doses to about 38.3 µM), for inactives: at the highest dose activity change, negative = inhibition, actives largely listed as inhibitors. actives 1% (n = 220,000). AID 1461, 2008; note: potency is the fitted concentration of half-maximal effect; % is set by controls: 0 for no effect and ±100 for the full control effect; nearly all actives have a fitted effect of over 50% in size
# Target sequence (Q6W5P4 whole entry, looked up): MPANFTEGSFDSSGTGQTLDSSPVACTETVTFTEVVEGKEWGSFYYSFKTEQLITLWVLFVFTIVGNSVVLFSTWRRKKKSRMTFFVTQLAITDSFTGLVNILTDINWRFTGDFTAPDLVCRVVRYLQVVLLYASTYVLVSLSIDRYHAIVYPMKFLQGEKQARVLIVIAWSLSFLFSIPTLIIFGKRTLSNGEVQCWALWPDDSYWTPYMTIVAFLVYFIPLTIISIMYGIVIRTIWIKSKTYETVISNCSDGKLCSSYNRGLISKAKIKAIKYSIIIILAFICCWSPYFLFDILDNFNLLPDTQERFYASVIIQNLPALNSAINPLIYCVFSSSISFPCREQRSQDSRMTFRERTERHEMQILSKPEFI
# CBFb-RUNX1 inh: qHTS Assay for Compounds Blocking the Interaction Between CBF-beta and RUNX1 for the Treatment of Acute Myeloid Leukemia. AlphaScreen CBFb-His/RUNX1-biotin binding, biochemical. Potency, µM (titrated, usually from 59.8 µM), without a hit: top-dose activity, negative = inhibition, usual class: inhibitors. 230,000 tested, under 10 active. AID 1477, 2009; note: % of control where 0% means no effect
#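 AlphaScreen binding: CBFb-His and RUNX1-biotin (30 nM each) preincubated 20 min, compound added for 15 min, then nickel and streptavidin beads for 90 min, all at room temperature. Disruption of the interaction by any mechanism counts as activity.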
# HTT ATP protect: qHTS Multiplex Assay to Identify Dual Action Probes in a Cell Model of Huntington: Cytoprotection (ATP). actives 0.14% (n = 230,000). PC12 HTT-Q103 induced, cytoprotection, ATP luminescence, 40 h. Potency, µM (series often up to 56.4 µM), without a hit: cytoprotection (ATP increase), usual class: activators; note: potency is the fitted concentration of half-maximal effect; % of control where 0% means no effect; nearly all actives have a fitted effect of over 45% in size
#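 Quantitative HTS on tebufenozide-induced (100 nM) PC12 cells expressing HTTQ103 exon 1–GFP; compounds tested as a concentration series; survival measured via cellular ATP.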
# Lamin A splicing: qHTS Assay for Modulators of Lamin A Splicing; HeLa LMNA splicing GFP/RFP minigene ratio, 48 h; Potency, µM (highest dose often 46.1 µM), inactives show top-dose ratio change, negative = inhibition, actives largely listed as inhibitors; actives 0.01% (n = 200,000); active = well fitted inhibition curve with a large enough effect in the signal ratio, with a control signal flat, not every such curve was filed as active; inconclusive = small, poorly fitted or top-dose-only effect, or effect the other way, or a change in a side signal; the % refers to the signal ratio; note: potency is the fitted concentration of half-maximal effect; % is set by controls: 0 for no effect and ±100 for the full control effect
#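 S3 HeLa cells stably expressing lamin A-EGFP splicing minigene plus DsRed2, 600 cells/well, 48 h compound exposure at 37C. Laser-scanning cytometry; analysed as GFP (500-530 nm)/RFP (575-640 nm) total intensity ratio; 0.5% DMSO vehicle.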
# HttQ103 aggreg: qHTS Multiplex Assay to Identify Dual Action Probes in a Cell Model of Huntington: Aggregate Formation (GFP); PC12 HttQ103-GFP aggregates, Acumen cytometry, 40 h; Potency, µM (highest dose often 46.1 µM), for the others: top-dose activity change, negative = inhibition, usual class: inhibitors; actives 1.1% (n = 220,000); note: potency is the fitted concentration of half-maximal effect; % is set by controls: 0 for no effect and ±100 for the full control effect; nearly all actives have a fitted effect of over 60% in size
#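 Aggregate formation scored by laser-scanning cytometer (488 excitation, 500–530 emission) in lysed PC12 cells expressing Q103-GFP after 100 nM tebufenozide induction; library tested in dose series, with ATPLite reagent added in the multiplex.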
# MBNL1 CUG block: qHTS Assay for Inhibitors of MBNL1-poly(CUG) RNA binding; Muscleblind-like protein 1 (Homo sapiens), Q9NR56; TR-FRET MBNL1-His/biotin-(CUG)12 binding, 665/545 ratio; Potency, µM (series often up to 57.5 µM), for the others: at the top dose activity change, negative = inhibition, usual class: inhibitors; actives 0.036% (n = 280,000); active = well fitted inhibition curve with a large enough effect in the signal ratio, with a control signal flat, not every such curve was filed as active; inconclusive = small, poorly fitted or top-dose-only effect, or effect the other way, or a change in a side signal; inactive = no such curve, though single readings can be large or run the other way; the % refers to the signal ratio; note: potency is the fitted concentration of half-maximal effect; % is set by controls: 0 for no effect and ±100 for the full control effect
# Target sequence (Q9NR56 whole entry, looked up): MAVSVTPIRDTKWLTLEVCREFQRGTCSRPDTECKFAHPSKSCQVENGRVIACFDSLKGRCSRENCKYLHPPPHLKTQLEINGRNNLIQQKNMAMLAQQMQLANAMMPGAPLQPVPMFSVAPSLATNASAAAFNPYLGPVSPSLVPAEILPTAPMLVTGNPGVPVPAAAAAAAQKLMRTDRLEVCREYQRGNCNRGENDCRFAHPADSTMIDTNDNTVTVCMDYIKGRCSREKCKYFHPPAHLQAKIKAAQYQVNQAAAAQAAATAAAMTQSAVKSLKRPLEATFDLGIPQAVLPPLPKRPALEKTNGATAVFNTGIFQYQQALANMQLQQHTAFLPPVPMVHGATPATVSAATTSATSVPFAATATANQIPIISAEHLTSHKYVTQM
#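 Compounds (final 92 nM to 58 uM) are added to His-tagged MBNL1 and biotin-(CUG)12, then terbium anti-His antibody and streptavidin-XL665 (5 nM final). After 60 min at room temperature, the 665/545 nm ratio is read.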
# * marks the source's active call; other numbers are inactive results; ? = inconclusive; . = no result shown; ! = not active in a repeat; [ ] = another dose, or the depositor's remark. Unless noted, calls come from the whole dose curve; as a rule, active = well fitted curve in the direction sought with a large enough effect; inconclusive = small, poorly fitted or top-dose-only effect, or another doubt; inactive = no such curve, though single readings can be large; an effect the other way counts as inactive or inconclusive.
SMILES,NPSR antag,CBFb-RUNX1 inh,HTT ATP protect,Lamin A splicing,HttQ103 aggreg,MBNL1 CUG block
CO[C@@H](COC(N)=O)C1=C(N2CC2)C(=O)C(C)=C(N2CC2)C1=O,.,.,-98%,.,5µM*,.
CC(=O)OC[C@]12CCC(C)=C[C@H]1O[C@@H]1[C@H](O)[C@@H](OC(C)=O)[C@@]2(C)[C@]12CO2,-38%,9%,-76%[10 µM],.,0.1µM*,-1%
C[C@@H]1CC[C@H]2[C@@H](C)C(=O)O[C@@H]3OC4(C)CC[C@@H]1C32OO4 (some centres undefined),.,-6%,-154%,.,3.2µM*,.
O=[N+]([O-])c1ccc(N2CCCC2)c2ccncc12,-40%,-14%,-37%,.,22µM*,?
CC1=C(O)C(=O)C=C2C1=CC=C1[C@]2(C)CC[C@@]2(C)C3C[C@](C)(C(=O)O)CC[C@@]3(C)CC[C@@]12C (some centres undefined),.,15%,.,.,.,.
COc1ccccc1N1C(=O)NC(=O)/C(=C/c2ccc3c4c(cccc24)CC3)C1=O,10µM*,-5%,6%[10 µM],-12%,18%,?
CCOC(=O)N(CC)c1ccc(C(O)(C(=O)OCC)C(F)(F)F)cc1 (centres undefined),3%[46.1 µM],8%,-1%,8%,-9%,-7%
COc1cccc2c1C(=O)c1c(O)c3c(c(O)c1C2=O)C[C@@](O)(C(=O)CO)C[C@@H]3O[C@H]1C[C@H](N)[C@H](OC2CCCCO2)[C@H](C)O1 (some centres undefined),.,.,-80%,.,4µM*,.
CC(C)(C)c1nc(N2CCN(C(=O)c3ccco3)CC2)c2nnn(Cc3ccccc3Cl)c2n1,10µM*,5%,15%[10 µM],?,6%[9.22 µM],-7%
CC(=O)OC[C@]12C[C@H](OC(=O)CC(C)C)C(C)=C[C@H]1O[C@H]1[C@H](O)[C@@H](OC(C)=O)[C@@]2(C)[C@]12CO2,.,-2%,-320%,.,.,.
N=c1c2c(n(Cc3ccc(Cl)cc3Cl)c3c1CCC3)CCCC2,-11%[46.1 µM],1%,-49%,?,6.3µM*,-2%
CC(C)[C@@]1(NC(=O)[C@@H]2C[C@@H]3c4cccc5[nH]cc(c45)C[C@H]3N(C)C2)O[C@@]2(O)[C@@H]3CCCN3C(=O)[C@H](Cc3ccccc3)N2C1=O,2µM*,-19%,-23%[1.9 µM],2%,?,14%
CCN(CC)c1ncnc2c1ncn2[C@@H]1O[C@@H](COP(=O)(O)OP(=O)(O)C(Br)(Br)P(=O)(O)O)[C@H](O)[C@@H]1O,.,.,2%[1.9 µM],.,.,.
c1nc(N2CC2)c2cnn([C@@H]3CCCCO3)c2n1,.,.,3%[10 µM],.,.,.
S=C1CN=C(c2ccccc2)c2cc(Cl)ccc2N1,13µM*,-4%,3%[1.9 µM],-8%,?,-2%
CC(=O)[C@@H]1CC[C@@H]2[C@H]3CC[C@H]4C[C@@H](O)CC[C@]4(C)[C@@H]3C(=O)C[C@]21C,.,.,-13%[1.9 µM],.,.,.
CCCCCCCCCCCCCCCC[n+]1ccccc1,.,?,-65%,?,16µM*,.
CCCCCCCCCCCCCC(=O)O[C@H]1[C@@H](C)[C@@]2(O)[C@@H](C=C(CO)C[C@]3(O)C(=O)C(C)=C[C@@H]23)C2C(C)(C)[C@]21OC(C)=O (some centres undefined),.,.,12%[1.9 µM],.,.,.
C[C@]12O[C@H](C[C@]1(O)CO)n1c3ccccc3c3c4c(c5c6ccccc6n2c5c31)CNC4=O,.,.,-98%,.,1.6µM*,.
COc1ccc2c3c([nH]c2c1)C(C)=NCC3,-35%,3%,-20%,?,16µM*,?
CN[C@@H]1C[C@@]2(C)O[C@@H]([C@@H]1OC)n1c3ccccc3c3c4c(c5c6ccccc6n2c5c31)C(=O)NC4,.,-2%,-196%,.,.,.
CC(C)[C@@]1(NC(=O)[C@@H]2C[C@H]3c4cccc5[nH]cc(c45)C[C@@H]3N(C)C2)O[C@]2(O)[C@H]3CCCN3C(=O)CN2C1=O,.,-17%[21.7 µM],-9%[40.3 µM],?,.,.
C[C@H](CN(C)C)C(C#N)(c1ccccc1)c1ccccc1,.,.,13%[10 µM],.,.,.
O=C1/C(=C\c2ccccc2)C[C@@]2(O)[C@H]3Cc4ccc(O)c5c4[C@@]2(CCN3CC2CC2)[C@H]1O5,.,17%,.,.,.,.
NNC(N)=S,.,4%[21.7 µM],-2%,.,.,.
SMILES,NPSR antag,CBFb-RUNX1 inh,HTT ATP protect,Lamin A splicing,HttQ103 aggreg,MBNL1 CUG block
CC[n+]1c(-c2ccccc2)c2cc(N)ccc2c2ccc(N)cc21,.,?,-155%,?,14µM*,.
C[C@H]1CC[C@@H]2[C@@H](C)[C@H]3[C@H](C[C@H]4[C@@H]5CC=C6CC(O[C@@H]7O[C@H](CO)[C@H](O)[C@H](O[C@@H]8O[C@H](CO)[C@@H](O)[C@H](O)[C@H]8O)[C@H]7O[C@H]7O[C@@H](C)[C@H](O)[C@@H](O)[C@H]7O)CC[C@]6(C)[C@H]5CC[C@]34C)N2C1 (some centres undefined),.,-12%[21.7 µM],-102%,?,22µM*,.
C[C@@H]1O[C@@H](O[C@H]2CC[C@@H](O[C@H]3[C@H](O)C[C@H](c4ccc5c(c4O)C(=O)C4=C(C5=O)[C@@]5(O)C(=O)C[C@](C)(O[C@H]6CC[C@H](O[C@H]7C=CC(=O)[C@H](C)O7)[C@H](C)O6)C[C@@]5(O)C=C4)O[C@@H]3C)O[C@H]2C)C=CC1=O,.,-10%,.,.,.,.
O=[N+]([O-])c1c(Cl)c(Cl)c(Cl)c(Cl)c1Cl,.,5%[21.7 µM],-22%,.,.,.
C[CH2][Hg][S]c1ccccc1C(=O)O,.,17%,-323%,?,2.5µM*,.
CC(C)(C)c1cc([N+](=O)[O-])cc(C(C)(C)C)c1O,-46%,14%,-33%,?,7.9µM*,.
C=CCN1C(=O)/C(=C/c2cccs2)C(=O)NC1=S,13µM*,-5%,35%[10 µM],?,-1%,-14%
C[C@H](N[C@@H](C)CCc1ccccc1)[C@H](O)c1ccc(O)cc1,.,.,17%[1.9 µM],.,.,.
O=C(O)[C@H]1CCN1,.,.,-3%[1.9 µM],.,.,.
Cc1cc(C)n(-c2ccc(NN=C(C#N)C#N)cc2)n1,?,?,-22%[10 µM],.,-40%[9.22 µM],?
C[C@@]12Cc3cnc(-c4ccccc4)nc3C[C@@H]1CC[C@@H]1[C@H]3CC[C@@](C)(O)[C@]3(C)CC[C@@H]12,.,.,-6%[10 µM],.,.,.
C[C@H]1CC[C@@H]2[C@@H](C)[C@H]3C(CC4C5CC=C6CC(O[C@@H]7O[C@H](CO)C(O[C@@H]8O[C@@H](C)[C@H](O)[C@@H](O)[C@H]8O)[C@H](O)[C@H]7O[C@@H]7O[C@@H](C)[C@H](O)[C@@H](O)[C@H]7O)CC[C@]6(C)C5CC[C@@]43C)N2C1 (some centres undefined),.,-20%,.,.,.,.
CCN(CC)S(=O)(=O)c1ccc(NN=C(C#N)C#N)cc1,-55%,-5%,.,?,-4%,?
Cc1ccc(/C=C2\C(=O)NC(=S)N(c3ccccc3F)C2=O)s1,5µM*,-2%,-11%[10 µM],?,0%,17%
CC(C)[C@H]1C(=O)N2CCC[C@H]2[C@]2(O)O[C@](NC(=O)[C@@H]3C=C4c5cccc6[nH]cc(c56)C[C@H]4N(C)C3)(C(C)C)C(=O)N12,1µM*,?,.,?,12%,?
c1ccc2c(CNC3CCCCC3)c[nH]c2c1,-7%[46.1 µM],-2%,-122%,?,11µM*,-1%
CN(Cc1c[nH]c2ccccc12)C1CCCCC1,18%,-1%,.,?,4%,-11%
